Measurements from ChEMBL document CHEMBL1157539, “Thousands of chemical starting points for antimalarial lead identification” (Nature, 2010).

Legend:
Assay type in all cases: functional
Plasmodium falciparum [1] = test: GSK_TCMDC: Inhibition of Plasmodium falciparum 3D7 in whole red blood cells, using parasite LDH activity as an index of growth. Test compounds present at 2uM
Plasmodium falciparum [2] = test: GSK_TCMDC: Inhibition of Plasmodium falciparum Dd2 in whole red blood cells, using parasite LDH activity as an index of growth. Test compounds present at 2uM
HepG2 = test: GSK_TCMDC: Percent inhibition of human HepG2 cell line. Test compounds present at 10uM.

Question: For Cc1cccc(C)c1OC(=O)C(C)C(O)C1(Sc2ccccc2)CCN(C)CC1 (stereo not given), which Inhibition (Plasmodium falciparum [1]) is on record?
Answer: Its Inhibition is 98%.

Question: And the Inhibition (Plasmodium falciparum [2])?
Answer: Its Inhibition is 92%.

Question: And the Inhibition (HepG2)?
Answer: The Inhibition was 23%.

Question: What does the source list for CC(CN(C)C)C(=O)Nc1cccc(-c2ccc(-c3nc4cc(F)ccc4[nH]3)s2)c1 (stereo not given)?
Answer: Inhibition (Plasmodium falciparum [1]): 100%; Inhibition (Plasmodium falciparum [2]): 99%; Inhibition (HepG2): 3%

Question: With Cc1ccc(Nc2nccc(NCC(O)c3cccc(F)c3)n2)cc1 (stereo not given) as the compound, how does the Inhibition (Plasmodium falciparum [1]) read?
Answer: The Inhibition was 95%.

Question: What about the Inhibition (Plasmodium falciparum [2]) of the same compound?
Answer: Its Inhibition is 26%.

Question: And the Inhibition (HepG2)?
Answer: Its Inhibition is 24%.

Question: Which Inhibition (Plasmodium falciparum [1]) does the source give for O=S(=O)(Nc1cccc(CCN2CCC(N3CCCCC3)CC2)c1)c1cccc2cccnc12 here?
Answer: Its Inhibition is 98%.

Question: And the Inhibition (Plasmodium falciparum [2])?
Answer: The Inhibition was 17%.

Question: And the Inhibition (HepG2)?
Answer: The Inhibition was 0%.

Question: Which results are given for CC(C)c1cc(N)c2cc(NC(=O)COCC(=O)Nc3ccc4nc(C(C)C)cc(N)c4c3)ccc2n1?
Answer: Inhibition (Plasmodium falciparum [1]): 95%; Inhibition (Plasmodium falciparum [2]): 95%; Inhibition (HepG2): 0%

Question: For CCOC(=O)C1=C(C)NC2=C(C(=O)CCC2)C1c1cn(Cc2ccc(Cl)cc2Cl)nc1-c1ccccc1 (stereo not given), which Inhibition (Plasmodium falciparum [1]) is on record?
Answer: Its Inhibition is 100%.

Question: What about the Inhibition (Plasmodium falciparum [2]) of the same compound?
Answer: The Inhibition was 96%.

Question: What about the Inhibition (HepG2) of the same compound?
Answer: The Inhibition was 0%.

Question: Cc1cc(=NN=Cc2ccccc2F)c2cc(F)ccc2[nH]1 was tested. Which Inhibition (Plasmodium falciparum [1]) did it give?
Answer: Its Inhibition is 100%.

Question: What about the Inhibition (Plasmodium falciparum [2]) of the same compound?
Answer: The Inhibition was 97%.

Question: What about the Inhibition (HepG2) of the same compound?
Answer: Its Inhibition is 9%.

Question: Which Inhibition (Plasmodium falciparum [1]) does the source give for CCCOc1ccc(-c2nonc2NC(=O)c2ccccc2OC)cc1OCCC here?
Answer: Its Inhibition is 98%.

Question: And the Inhibition (Plasmodium falciparum [2])?
Answer: The Inhibition was 82%.

Question: And the Inhibition (HepG2)?
Answer: The Inhibition was 23%.

Question: What does the source list for Br.CC1(C)NC(N)=NC(=N)N1OCCOc1ccc2ccccc2c1?
Answer: Inhibition (Plasmodium falciparum [1]): 93%; Inhibition (Plasmodium falciparum [2]): 96%; Inhibition (HepG2): 70%

Question: With CN(CCN1CCC(c2c[nH]c3ccccc23)CC1)c1ccc(-c2nc3cc(Cl)c(Cl)cc3[nH]2)cc1 as the compound, how does the Inhibition (Plasmodium falciparum [1]) read?
Answer: Its Inhibition is 100%.

Question: What about the Inhibition (Plasmodium falciparum [2]) of the same compound?
Answer: Its Inhibition is 100%.

Question: And the Inhibition (HepG2)?
Answer: The Inhibition was 22%.

Question: For CCc1c[nH]c2c(N(c3ccccc3)S(C)(=O)=O)cc(C(=O)N[C@@H](Cc3ccccc3)[C@H](O)CNC(C)(C)CCCC(C)C)cc12.O=CO, which Inhibition (Plasmodium falciparum [1]) is on record?
Answer: The Inhibition was 98%.

Question: What about the Inhibition (Plasmodium falciparum [2]) of the same compound?
Answer: The Inhibition was 96%.

Question: And the Inhibition (HepG2)?
Answer: Its Inhibition is 99%.

Question: Cc1sc2ncnc(Sc3nc4ccccc4[nH]3)c2c1C was tested. Which Inhibition (Plasmodium falciparum [1]) did it give?
Answer: The Inhibition was 99%.

Question: What about the Inhibition (Plasmodium falciparum [2]) of the same compound?
Answer: Its Inhibition is 100%.

Question: And the Inhibition (HepG2)?
Answer: The Inhibition was 14%.

Question: With CCN(CC)CCCNC(=O)/C(=C/C=C/c1cc2cc(Cl)c(Cl)cc2[nH]1)OC.Cl as the compound, how does the Inhibition (Plasmodium falciparum [1]) read?
Answer: The Inhibition was 84%.

Question: What about the Inhibition (Plasmodium falciparum [2]) of the same compound?
Answer: Its Inhibition is 21%.

Question: What about the Inhibition (HepG2) of the same compound?
Answer: The Inhibition was 38%.

Question: With O=C(Nc1ccon1)c1cc(-c2cccnc2)nc2ccc(Cl)cc12 as the compound, how does the Inhibition (Plasmodium falciparum [1]) read?
Answer: Its Inhibition is 98%.

Question: And the Inhibition (Plasmodium falciparum [2])?
Answer: The Inhibition was 76%.

Question: What about the Inhibition (HepG2) of the same compound?
Answer: The Inhibition was 0%.

Question: How did the Inhibition (Plasmodium falciparum [1]) turn out when CCN1CCN(CC(O)CNC(=O)Nc2ccc(Cl)cc2)CC1.O=C(O)C(F)(F)F (stereo not given) was run?
Answer: Its Inhibition is 100%.

Question: What about the Inhibition (Plasmodium falciparum [2]) of the same compound?
Answer: The Inhibition was 99%.

Question: And the Inhibition (HepG2)?
Answer: Its Inhibition is 29%.

Question: Which results are given for O=C(Nc1ccc(C(F)(F)F)cc1)NC1CCN(c2ccnc3cc(Cl)ccc23)C1.O=C(O)C(F)(F)F (stereo not given)?
Answer: Inhibition (Plasmodium falciparum [1]): 100%; Inhibition (Plasmodium falciparum [2]): 99%; Inhibition (HepG2): 20%

Question: Which results are given for O=C(O)c1ccc(-c2c[nH]c3ncc(-c4ccc(Cl)cc4)cc23)cc1?
Answer: Inhibition (Plasmodium falciparum [1]): 97%; Inhibition (Plasmodium falciparum [2]): 99%; Inhibition (HepG2): 39%

Question: Which Inhibition (Plasmodium falciparum [1]) does the source give for CCNc1cc(C(=O)N[C@@H](Cc2ccccc2Cl)[C@H](O)CNC(C)CCCC(C)C)cc(N2CCCCS2(=O)=O)c1.Cl (stereo not given in full) here?
Answer: Its Inhibition is 97%.

Question: What about the Inhibition (Plasmodium falciparum [2]) of the same compound?
Answer: Its Inhibition is 62%.

Question: What about the Inhibition (HepG2) of the same compound?
Answer: Its Inhibition is 12%.

Question: Which results are given for CCCn1c(Sc2ccc(C#N)c([N+](=O)[O-])c2)nnc1-c1ccc(Cl)cc1?
Answer: Inhibition (Plasmodium falciparum [1]): 96%; Inhibition (Plasmodium falciparum [2]): 95%; Inhibition (HepG2): 12%

Question: For CNC(=O)c1cc(NCCCNCc2ccc(Cl)c(C(F)(F)F)c2)nc2ccccc12.Cl, which Inhibition (Plasmodium falciparum [1]) is on record?
Answer: Its Inhibition is 91%.

Question: And the Inhibition (Plasmodium falciparum [2])?
Answer: Its Inhibition is 7%.

Question: What about the Inhibition (HepG2) of the same compound?
Answer: Its Inhibition is 25%.

Question: Which Inhibition (Plasmodium falciparum [1]) does the source give for COc1ccc(CN2CCN(CCCCNC(=O)c3ccc(NC(=O)c4ccc(Cl)cc4)cc3)CC2)c(OC)c1 here?
Answer: Its Inhibition is 94%.

Question: What about the Inhibition (Plasmodium falciparum [2]) of the same compound?
Answer: The Inhibition was 0%.

Question: And the Inhibition (HepG2)?
Answer: Its Inhibition is 25%.

Question: COc1ccc(C2CC(c3ccccc3)=NN2C(=O)c2ccc(Br)o2)cc1 (stereo not given) was tested. Which Inhibition (Plasmodium falciparum [1]) did it give?
Answer: The Inhibition was 96%.

Question: And the Inhibition (Plasmodium falciparum [2])?
Answer: The Inhibition was 45%.

Question: What about the Inhibition (HepG2) of the same compound?
Answer: The Inhibition was 6%.

Question: Cc1cnc(NCCc2ccc(F)cc2)nc1NCCC(=O)Nc1ccccc1.O=C(O)C(F)(F)F was tested. Which Inhibition (Plasmodium falciparum [1]) did it give?
Answer: Its Inhibition is 89%.

Question: And the Inhibition (Plasmodium falciparum [2])?
Answer: The Inhibition was 17%.

Question: What about the Inhibition (HepG2) of the same compound?
Answer: Its Inhibition is 3%.

Question: How did the Inhibition (Plasmodium falciparum [1]) turn out when CCOc1ccc(N2C(N)=NC(N)=NC2(C)C)cc1.Cl was run?
Answer: The Inhibition was 95%.

Question: And the Inhibition (Plasmodium falciparum [2])?
Answer: Its Inhibition is 0%.

Question: What about the Inhibition (HepG2) of the same compound?
Answer: Its Inhibition is 10%.

Question: For O=C(Nc1ccc(Cl)cc1)Nc1ccc(-c2csc(-c3nc4ccccc4[nH]3)c2)cc1, which Inhibition (Plasmodium falciparum [1]) is on record?
Answer: The Inhibition was 90%.

Question: And the Inhibition (Plasmodium falciparum [2])?
Answer: Its Inhibition is 40%.

Question: And the Inhibition (HepG2)?
Answer: Its Inhibition is 59%.

Question: COc1ccc(Nc2c3ccc(Cl)cc3nc3ccc(OC)cc23)cc1.Cl was tested. Which Inhibition (Plasmodium falciparum [1]) did it give?
Answer: The Inhibition was 94%.

Question: And the Inhibition (Plasmodium falciparum [2])?
Answer: The Inhibition was 99%.

Question: What about the Inhibition (HepG2) of the same compound?
Answer: The Inhibition was 14%.

Question: How did the Inhibition (Plasmodium falciparum [1]) turn out when COc1cc(Cc2cnc(N)nc2N)cc(OC)c1OC [TRIMETHOPRIM] was run?
Answer: Its Inhibition is 88%.

Question: What about the Inhibition (Plasmodium falciparum [2]) of the same compound?
Answer: The Inhibition was 2%.

Question: And the Inhibition (HepG2)?
Answer: The Inhibition was 0%.

Question: How did the Inhibition (Plasmodium falciparum [1]) turn out when O=c1c2ccccc2[nH]c2cc(Cl)ccc12 was run?
Answer: Its Inhibition is 95%.

Question: And the Inhibition (Plasmodium falciparum [2])?
Answer: The Inhibition was 86%.

Question: What about the Inhibition (HepG2) of the same compound?
Answer: Its Inhibition is 24%.

Question: For Cc1nc(C)c(-c2ccc(Cl)cc2Cl)c(O)c1Br, which Inhibition (Plasmodium falciparum [1]) is on record?
Answer: The Inhibition was 87%.

Question: And the Inhibition (Plasmodium falciparum [2])?
Answer: The Inhibition was 57%.

Question: What about the Inhibition (HepG2) of the same compound?
Answer: Its Inhibition is 3%.

Question: With Nc1ncc(-c2cc3ccccc3o2)c(N)n1 as the compound, how does the Inhibition (Plasmodium falciparum [1]) read?
Answer: Its Inhibition is 81%.

Question: What about the Inhibition (Plasmodium falciparum [2]) of the same compound?
Answer: Its Inhibition is 2%.

Question: And the Inhibition (HepG2)?
Answer: Its Inhibition is 0%.
